Screens as filed in PubChem.
An excerpt weighted towards active compounds, which were near 10% of everything screened.
GLA spleen mod – qHTS Assay for Inhibitors and Activators of Human alpha-Galactosidase From Spleen Homogenate | Alpha-galactosidase A (Homo sapiens), P06280 | human spleen homogenate, 4MU-alpha-Gal fluorescence, 40 min | Potency, µM (doses to about 80 µM), inactives show at the highest dose activity change, negative = inhibition, actives largely listed as inhibitors | 240,000 compounds, 0.008% hits;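 note: potency is the fitted concentration of half-maximal effect; 0% = enzyme with vehicle and -100% = no enzyme basal signal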
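Human spleen homogenate (1 ug) as enzyme source, 4-methylumbelliferyl-alpha-D-galactopyranoside 1 mM final, citrate/phosphate pH 5.0 with 0.01% Tween-20. Compounds 40 min at 37C, NaOH/glycine stop; fluorescence Ex 365/Em 440, Hill-fit AC50.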
ALOX12 inhib – qHTS Assay for Inhibitors of 12-hLO (12-human lipoxygenase). purified 12-hLO, xylenol orange hydroperoxide absorbance. 150,000 compounds, 0.12% hits. Potency, µM (series often up to 57.1 µM), for the others: at the top dose activity change, negative = inhibition, hits mostly inhibitors. Polyunsaturated fatty acid lipoxygenase ALOX12 (Homo sapiens), P18054; note: potency is the fitted concentration of half-maximal effect; nearly all actives have a fitted effect of over 55% in size
Target sequence (P18054 whole entry, looked up): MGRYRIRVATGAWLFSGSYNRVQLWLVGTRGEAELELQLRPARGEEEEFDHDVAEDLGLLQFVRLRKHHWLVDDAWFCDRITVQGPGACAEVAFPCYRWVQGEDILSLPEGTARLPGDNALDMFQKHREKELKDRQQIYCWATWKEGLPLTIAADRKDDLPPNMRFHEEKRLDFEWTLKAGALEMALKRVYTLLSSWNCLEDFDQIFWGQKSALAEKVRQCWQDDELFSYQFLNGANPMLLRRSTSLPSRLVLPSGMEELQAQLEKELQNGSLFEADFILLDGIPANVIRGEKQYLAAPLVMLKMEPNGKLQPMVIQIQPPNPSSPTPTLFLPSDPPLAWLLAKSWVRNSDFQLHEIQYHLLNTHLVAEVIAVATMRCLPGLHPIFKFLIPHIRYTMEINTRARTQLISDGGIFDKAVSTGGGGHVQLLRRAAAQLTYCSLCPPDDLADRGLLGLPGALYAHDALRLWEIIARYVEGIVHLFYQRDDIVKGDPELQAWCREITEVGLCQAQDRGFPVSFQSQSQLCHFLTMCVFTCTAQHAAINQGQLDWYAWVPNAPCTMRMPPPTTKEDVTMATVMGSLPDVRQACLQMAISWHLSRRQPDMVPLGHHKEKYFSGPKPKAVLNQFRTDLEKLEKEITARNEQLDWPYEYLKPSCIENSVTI
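Hydroperoxide formation by human 12-lipoxygenase from 40 uM arachidonic acid was followed colorimetrically via ferric-xylenol orange complex, using the 573/405 nm absorbance ratio. Enzyme concentration was 150 nM, with 30 min reaction at room temperature.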
GLA inh pH 4.5 – qHTS Assay for Inhibitors of Human alpha-Galactosidase at pH 4.5; Alpha-galactosidase A (Homo sapiens), P06280; purified enzyme, 4-MU-alpha-Gal fluorescence, pH 4.5; activity change, negative = inhibition, % at 105 µM; 230,000 tested, under 10 active;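 note: 0% = full activity with enzyme and -100% = basal without enzyme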
PNC inhibitor – High Content Assay for Compounds that inhibit the Assembly of the Perinucleolar Compartment; AID 2417, 2010; 140,000 compounds, 3.1% hits; PC3M PTB-GFP, PNC prevalence imaging, 16 h; active compounds read low; activity change (PNC), negative = inhibition, % at 10 µM;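 active = readout at or below -70, meaning at least 70% loss of cells showing the perinucleolar compartment, a nuclear body marking cancer cells; inconclusive = readout between -30 and a set limit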;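 note: plate controls were DMSO wells for no effect and camptothecin positive control wells for full effect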
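Compounds are pinned in duplicate onto adhered PC3M cells stably expressing GFP-tagged PTB and incubated 16 h at 37 C. Cells are then fixed, nuclei stained with Hoechst, and PNC-positive cells counted.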
HPGD block – qHTS Assay for Inhibitors of HPGD (15-Hydroxyprostaglandin Dehydrogenase); 15-hydroxyprostaglandin dehydrogenase [NAD(+)] (Homo sapiens), P15428; Potency, µM, for inactives: at the highest dose activity change, negative = inhibition, actives largely listed as inhibitors; AID 894, 2007; purified HPGD, NADH fluorescence kinetic, PGE2 substrate; 150,000 compounds, 4.3% hits; active = well fitted inhibition curve with a large enough effect, not every such curve was filed as active; inconclusive = small, poorly fitted or top-dose-only effect, or another doubt; inactive = no such curve, though single readings can be large or run the other way; note: potency is the fitted concentration of half-maximal effect
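20 nM HPGD preincubated 15 min at room temperature with compound in 50 mM Tris-HCl pH 8, 0.01% Tween 20. Started with 1 mM NAD+ and 30 uM prostaglandin E2; NADH fluorescence (360/450 nm) read 5 times over 30-s intervals, last minus first.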
ALDH1A1 block – qHTS Assay for Inhibitors of Aldehyde Dehydrogenase 1 (ALDH1A1); 220,000 compounds, 7.3% hits; Potency, µM (doses to about 75.3 µM), for inactives: at the highest dose activity, negative = inhibition, actives largely listed as inhibitors; Purified ALDH1A1, NADH fluorescence, propionaldehyde substrate; Aldehyde dehydrogenase 1A1 (Homo sapiens), P00352; AID 1030, 2008; active = well fitted inhibition curve with a large enough effect, not every such curve was filed as active; inconclusive = small, poorly fitted or top-dose-only effect, or another doubt; inactive = no such curve, though single readings can be large or run the other way;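 note: potency is the fitted concentration of half-maximal effect; plate controls were no enzyme wells and a reference inhibitor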
* = called active by the depositor; ? = inconclusive; · = no result given; [ ] = dose if it differs, or a comment. Unless noted, calls come from the whole dose curve; as a rule, active = well fitted curve in the direction sought with a large enough effect; inconclusive = small, poorly fitted or top-dose-only effect, or another doubt; inactive = no such curve, though single readings can be large; an effect the other way counts as inactive or inconclusive. Unless noted, % is set by controls: 0 for no effect and ±100 for the full control effect.

SMILES	GLA spleen mod	ALOX12 inhib	GLA inh pH 4.5	PNC inhibitor	HPGD block	ALDH1A1 block
O=S1(=O)CC/C(=N\Nc2ccccc2)c2ccsc21	-9%	·	3	·	·	25µM*
O=C(COc1ncnc2ccccc12)NCCC1=CCCCC1	-1%	4%	11	-25	-8%	2%
O=C1CCCN1c1nccs1	-6%	·	8	·	·	-4%
Cc1ccc(Cl)cc1N1CCN(C(=O)Cn2ccc3ccccc3c2=O)CC1	-1%	-16%	3	23	·	20µM*
Cc1cc(C)c(C(=O)CSC2=NC(N)=C(C#N)C3(CCCCC3)C2C(N)=O)cc1C (stereo not given)	-8%	-8%	-7	?	-18%	-6%
COc1ccc(C2=NOC(C(=O)NCc3cccs3)C2)cc1OC (stereo not given)	2%	7%	-4	-12	-10%	-3%
Cc1cc(C(=O)CSc2nnnn2C)c(C)n1CCc1ccc(F)cc1	7%	2%	9	12	1%	0%
O=[N+]([O-])/C(C(Cl)=C(Cl)Cl)=C(/NC1CC1)Sc1ccccc1	-6%	·	-12	·	·	18µM*
CC/C(C)=N/Nc1cccc([N+](=O)[O-])c1	-3%	?	0	29	-6%	0%
COC(=O)C1=C(C)N(CCc2ccc(OC)cc2)C(=O)C1	3%	4%	5	-27	-30%	10µM*
O=C(CSc1ccc(-c2ccccc2)nn1)Nc1ccc2c(c1)OCCO2	-5%	-4%	-5	-113*	-5%	-12%
COc1ccc(Nc2oc(COc3ccccc3OC)nc2C#N)cc1	0%	-7%	-14	72	14µM*	2%
CCCCCCCc1cc2c(cn1)C(=O)C(C)(OC(C)=O)C(O)=C2Cl (stereo not given)	-5%	·	-1	·	-11%	?
COc1ccc(CNC(=S)NC(C)CCc2ccccc2)cc1 (stereo not given)	-6%	·	-3	·	·	6.3µM*
COc1ccc(-c2nc3cnc(OC)nc3n(CCc3ccccc3)c2=O)cc1	11%	·	·	·	·	?
Cc1ccc(C(=O)NC(=S)NNC(=O)COc2ccccc2C)cc1	8%	·	0	·	·	11µM*
CC(O)CNCCOc1ccccc1-c1ccccc1 (stereo not given)	2%	·	4	·	·	11µM*
C=C(C(C)=O)C(O)c1ccco1 (stereo not given)	-16%	·	0	·	-7%	?
O=C1C(Cl)=C(NCCCN2CCOCC2)C(=O)N1CCc1ccccc1	7%	-12%	0	18	-21%	7.9µM*
O=C(Nc1ccsc1C(=O)N1CCCC1)c1ccccc1	-6%	·	-19	·	·	-12%
CCOc1cc(/C=C2/SC(=S)N(C)C2=O)ccc1Oc1ccc([N+](=O)[O-])cc1[N+](=O)[O-]	8%	·	-23	·	·	0.4µM*
Nn1cnnc1SC1CCCCC1NS(=O)(=O)c1ccccc1 (stereo not given)	7%	8%	1	?	-6%	10µM*
N#C/C(=C\c1ccc(O)cc1)C(=O)N1CCCC1	13%	·	-5	·	·	?
OCCCNCc1ccncc1	·	1%[11.4 µM]	·	·	-6%	-3%[13.5 µM]
CC(C)CC1C2C(=O)N(c3ccccc3)C(=O)C2ON1c1ccccc1 (stereo not given)	10%	·	1	·	·	·
SMILES	GLA spleen mod	ALOX12 inhib	GLA inh pH 4.5	PNC inhibitor	HPGD block	ALDH1A1 block
O=C(CSc1nc2ccccc2o1)N1CCN(C(=O)c2ccco2)CC1	-4%	6%	0	-21	-13%	13µM*
O=C(O)c1cc2nc3c(c(C(F)(F)F)n2n1)CCc1ccccc1-3	-6%	-2%	0	-87*	-10%	0%
OC(c1ccccc1)c1nc2ccccc2s1 (stereo not given)	-1%	-7%	4	-29	16µM*	7%
CCCc1nnc(-c2cc(OC)c(OC)c(OC)c2)o1	-2%	-2%	4	-91*	-9%	?
COc1ccc(S(=O)(=O)N(C)C)cc1NC(=O)Cc1c[nH]c2ccccc12	3%	·	-3	·	·	-17%
CCC(=O)NC(=S)Nc1ccc(S(=O)(=O)N2CCN(C)CC2)cc1	2%	-2%	2	?	-4%	6%
CN(O)/C=N/C(=S)Nc1ccc(Cl)cc1Cl	4%	·	10	·	·	1.6µM*
COc1ccc(N2CCN(C(=O)CCc3ccc(S(=O)(=O)NCC(C)C)cc3)CC2)cc1	0%	8%	3	?	-2%	13µM*
CN(C)C(N)=NCCC[C@H](N)C(=O)O	11%	-2%	1	·	-2%	8%
Cc1ccc(C(=O)NC(=S)NCc2cccnc2)cc1C	3%	·	4	·	·	?
COCCNC(=O)CSc1nc(-c2ccccc2)c(-c2ccccc2)o1	0%	7%	-15	18	?	?
CC(C)C1NC(=S)N(C2CCCCC2)C1=O (stereo not given)	-7%	-3%	0	-17	-25%	-23%
NC(=O)NCC(N)C(=O)O (stereo not given)	-2%	8%	0	·	-8%	6%
COc1ccc(C)cc1-n1nnnc1SCC1CCCCO1 (stereo not given)	3%	-15%	2	9	-21%	32µM*
COc1cc(CNc2ccc(N3CCCC3)cc2)ccc1OCc1ccccc1	-5%	?	5	-9	-15%	7.9µM*
CCOC(=O)C1(CC)NC(c2ccco2)C2C(=O)N(c3ccc(C)cc3)C(=O)C21 (stereo not given)	19%	-5%	9	-11	-13%	14µM*
N=c1c2c(n(Cc3ccc(Br)cc3)c3c1CCC3)CCCC2	-3%	2%	-2	-123*	-1%	0%
